Bioassay records as filed in PubChem.
The full list was thinned out, with hits kept by preference.
Tb PFK inh: T. brucei PFK enzyme inhibition | 330,000 compounds, 0.17% hits | O15648 | T. brucei PFK, ADP-Glo luminescence | Potency, µM (titrated, usually from 57.5 µM), for the others: at the highest dose activity, negative = inhibition, usual class: inhibitors;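 also: potency is read from the fitted curve at half-maximal effect; 0% = uninhibited 1x PFK enzyme wells and -100% = no-enzyme wells; nearly all actives have a fitted effect of over 60% in size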
Target sequence (O15648 whole entry, looked up): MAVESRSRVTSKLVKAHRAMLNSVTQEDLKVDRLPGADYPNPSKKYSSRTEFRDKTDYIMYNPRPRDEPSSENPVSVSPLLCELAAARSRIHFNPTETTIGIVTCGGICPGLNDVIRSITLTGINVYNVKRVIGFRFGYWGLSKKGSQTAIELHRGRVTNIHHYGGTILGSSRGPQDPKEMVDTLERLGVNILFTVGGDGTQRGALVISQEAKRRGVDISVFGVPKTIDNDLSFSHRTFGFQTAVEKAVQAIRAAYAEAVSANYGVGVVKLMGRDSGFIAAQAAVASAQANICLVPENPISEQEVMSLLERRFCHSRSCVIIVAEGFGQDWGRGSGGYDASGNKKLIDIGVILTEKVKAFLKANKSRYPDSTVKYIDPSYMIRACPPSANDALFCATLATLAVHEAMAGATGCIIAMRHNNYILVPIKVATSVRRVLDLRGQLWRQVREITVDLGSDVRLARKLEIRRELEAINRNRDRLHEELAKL
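Compounds were pin-transferred as a titration series up to 57 uM into substrate buffer (0.5 mM F6P, 0.1 mM ATP, pH 8.0), then 1.25 nM PFK was added and reactions ran 45 min before ADP-Glo detection.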
PGK inhibitor: blocks T. brucei phosphoglycerate kinase. Potency, µM (top dose mostly 57.5 µM), for the others: at the top dose activity change, negative = inhibition, hits mostly inhibitors. AID 602233. P07378. PGK/GAPDH coupled, Kinase-Glo luminescence, 60 min. 380,000 compounds, 0.043% hits; also: potency is read from the fitted curve at half-maximal effect; nearly all actives have a fitted effect of over 60% in size
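Recombinant glycosomal PGK reaction used 1,3-bisphosphoglycerate generated in-well by GAPDH (100nM final) in 100mM TEA pH 7.6, 5mM MgCl2, 0.01% Tween-20. After 60 minutes at room temperature, ATP was read by Kinase-Glo Plus luminescence end-point.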
PI5P4K alpha inh: inhibitors of human PI5P4K alpha. 330,000 compounds, 1.2% hits. PI5P4Kalpha enzyme, ADP-Glo luminescence, 60 min; stronger effect = lower value. P48426. AID 652105. max response, %; active = max response of -50% or lower; inconclusive = between -30% and -50%; inactive = -30% or higher; also: value at the top dose of about 77 µM
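Compounds were pin-transferred onto PI5P4Kalpha and substrate in HEPES pH 7.4 buffer with EGTA, CHAPS and 5% DMSO. ATP (5 microM final) started the reaction, which ran 60 minutes at room temperature before ADP-Glo detection.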
PI4K2A block: PI4K2A (human) kinase inhibition. Q9BTU6. purified PI4K2A, ADP-Glo luminescence, 1 h; stronger effect = lower value. activity change, negative = inhibition, % at 76.9 µM. 420,000 compounds, 0.13% hits; in the data active = activity change below about -50%; inconclusive = mostly about -30% to -49%;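 also: -100% = wells without enzyme as full effect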
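ADP-Glo luminescence measured ADP generated by PI4K2A enzyme (4 ug/mL before mixing) with 1.2 mM PI substrate (pre-mix) and 300 microM ATP (pre-mix). Tris pH7.5 buffer with MgCl2, Triton X-100; 1 h reaction at ambient temperature.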
Pin1 inhibitor: blocks the human prolyl isomerase Pin1; Q13526; Pin1 FP peptide displacement, HiFluor488, 10 min; Potency, µM (doses to about 115 µM), for the others: at the top dose activity, negative = inhibition, hits mostly inhibitors; 390,000 compounds, 0.009% hits; AID 504891; active = well fitted inhibition curve with a large enough effect in the polarisation, with a control signal flat, not every such curve was filed as active; inconclusive = small, poorly fitted or top-dose-only effect, or effect the other way, or a change in a side signal; inactive = no such curve, though single readings can be large or run the other way; the % refers to the polarisation; also: potency is read from the fitted curve at half-maximal effect
Target sequence (Q13526 whole entry, looked up): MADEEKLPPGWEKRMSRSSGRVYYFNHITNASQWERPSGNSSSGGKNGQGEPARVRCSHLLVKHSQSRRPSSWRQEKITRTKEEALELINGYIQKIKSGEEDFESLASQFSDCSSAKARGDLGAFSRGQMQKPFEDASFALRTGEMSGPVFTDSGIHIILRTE
Numbers without * were called inactive; i = inactive; ? = inconclusive; nt = not tested or not shown; ! = repeats disagree. Unless noted, calls follow the shape of the dose curve; as a rule, active = well fitted curve in the direction sought with a large enough effect; inconclusive = small, poorly fitted or top-dose-only effect, or another doubt; inactive = no such curve, though single readings can be large; an effect the other way counts as inactive or inconclusive. Unless noted, % is scaled to controls: 0 for no effect and ±100 for the full control effect.

SMILES	Tb PFK inh	PGK inhibitor	PI5P4K alpha inh	PI4K2A block	Pin1 inhibitor
C#CCOCCOCCOCCNc1nc(N2CCN(C(=O)[C@H](Cc3cc4ccccc4[nH]3)n3cc([C@@H](N)Cc4ccc(O)cc4)nn3)CC2)nc(N2CCN(C(=O)[C@H](Cc3cc4ccccc4[nH]3)n3cc([C@@H](N)CC(C)C)nn3)CC2)n1	-13.7%	0.9%	?	-7.5	21.5%
CC1(C)Cc2c(c(N3CCCC3)[nH]c(=S)c2C#N)CO1	-6.7%	nt	nt	nt	nt
CC(C)(C)OC(=O)CN1C(=O)S/C(=C\c2ccc(-c3cccc(C(=O)O)c3)o2)C1=O	1.6%	nt	nt	nt	nt
COC1=C[C@H](C(=O)NCCNC(C)=O)[C@@]2(C)Cc3ccccc3[C@H]2CC1=O	nt	nt	nt	-2.6	nt
CCOc1ccc(Nc2n[nH]c(=S)s2)cc1	-0.3%	-2.5%	-76.4*	0.5	-0.7%
O=C(O)c1cc(F)c(S(=O)(=O)N2CCN(S(=O)(=O)c3ccc4c(c3)OCCO4)CC2)cc1F	nt	nt	nt	nt	0.6%
Cc1csc(NC(=O)c2cn3ccccc3n2)n1	-28.6%	?	-20.7	-55.5*	1.1%
O=C(O)c1cccc(NC(=S)N/N=C/c2ccccc2OCc2ccc(Br)cc2)c1	1.0%	-3.3%	-65.2*	-3.2	nt
CN(C)c1ccc(/C=c2\sc3nc(-c4ccccc4)nn3c2=O)cc1	1.2%	nt	nt	nt	nt
COc1cc2c(cc1OC)C(=O)C(Br)CC2 (stereo not drawn)	nt	?	-50.6*	?	nt
CC1(C)Cc2[nH]c(=S)c(C#N)cc2CO1	-21.3%	14.2%	-87.7*	-2.9	-3.0%
CCOC(=O)Cc1csc(SCC(=O)Nc2sc3c(c2C(N)=O)CCC3)n1	?	-19.2%	-90.0*	-8.3	?
COc1cc(/C=C/C(=O)O)cc(S(=O)(=O)Nc2ccc3c(c2)OCO3)c1OC	-0.6%	-3.7%	-53.3*	-17.0	-5.6%
COC(=O)c1ccc([C@H]2Nc3ccc(S(=O)(=O)Nc4cccc(C)c4)cc3[C@H]3C=CC[C@H]32)cc1	nt	-14.3%	nt	-7.3	-6.7%
Cc1cccc(N=C2NC(=O)/C(=C/c3cccn3C)S2)c1C	6.0%	7.4%	-72.1*	-5.8	?
CN(CCc1ccccn1)C(=O)Cn1nc(-c2ccccc2)ccc1=O	nt	nt	nt	-0.8	nt
CC1=CC(=O)C=CC1=Nc1ccc(N(C)C)cc1	nt	nt	-94.9*	?	nt
O=C(/C=C/c1ccco1)NC(=S)Nc1cccc(-c2nc3ccccc3o2)c1	-0.1%	2.2%	-64.4*	?	?
CCCC(=O)OCCNc1cc(SCc2ccco2)c2nonc2c1[N+](=O)[O-]	-24.1%	-4.8%	-60.5*	?	nt
CC(=O)Nc1sc2c(c1-c1nc3ccccc3s1)CCS(=O)(=O)C2	nt	nt	nt	nt	16.9%
Cc1cc2c(s1)c1cnn(Cc3c(F)ccc(F)c3F)c(=O)c1n2C	nt	nt	nt	nt	27.0%
Cc1cccc(C(=O)Oc2ccc(/C=N/NC(=O)c3ccncc3)cc2)c1	4.8%	i	2.5	1.2	1.0%
CCN1CCN(Cc2ccc(NC(=O)c3cc(NC(=O)C(=O)c4c[nH]c5ccccc45)cc(OC)c3)cc2C(F)(F)F)CC1	0.9%	-3.1%	-62.9*!	2.5	14.6%
N=c1c2c(ccn1CCCCc1ccccc1)Oc1ccc3ccccc3c1C2c1ccccc1 (stereo not drawn)	nt	nt	nt	-10.7	-1.6%
O=c1[nH]c(=S)[nH]c2sc3c(c12)CCCCCC3	-0.2%	-1.4%	-60.1*	-0.3	-3.8%
SMILES	Tb PFK inh	PGK inhibitor	PI5P4K alpha inh	PI4K2A block	Pin1 inhibitor
COc1cccc(C2c3c(ncn(-c4ccccc4C#N)c3=N)Oc3ccc4ccccc4c32)c1 (stereo not drawn)	nt	nt	nt	nt	5.2%
O=S(=O)(CC1NCCc2ccccc21)NCCc1ccccc1 (stereo not drawn)	nt	nt	nt	2.7	nt
O=C(O)COc1ccccc1C(Nc1cccnc1)c1cc(Cl)c2cccnc2c1O (stereo not drawn)	?	-3.0%	-64.5*	-15.8	nt
CC(C)(C)OC(=O)Cc1nnc(CNC(=O)c2ccccc2)s1	nt	nt	nt	nt	-0.4%
O=C1C(=C(I)I)c2ccccc2-c2ccccc21	nt	-13.9%	4.8	-57.6*	nt
COc1ccccc1NC(=S)NC(=O)/C=C/c1ccco1	-19.7%	-6.1%	?	-11.2	-0.5%
C=CCn1c(SCC(=O)c2ccc(O)c(O)c2)nnc1-c1ccc(OC)cc1	-2.8%	-17.5%	-51.4*	-8.2	?
N#C/C(=C(/O)CSc1ncn[nH]1)c1nc2ccccc2[nH]1	0.1%	-2.9%	?	0.4	?
CC1=CC(=O)C(Sc2ccc(C)cc2)=CC1=O	nt	i	-71.5*	2.8	nt
COc1ccc(-c2cc(C(=O)O)[nH]n2)cc1OC	1.3%	-12.4%	-29.3	-73.0*	-1.7%
CCCC(=O)O[C@]1(C(=O)COC(=O)CC)CC[C@H]2[C@@H]3CCC4=CC(=O)CC[C@]4(C)[C@H]3[C@@H](O)C[C@@]21C	nt	nt	nt	i	nt
O=C(Nc1nnc(C2CC2)s1)C1Cc2ccccc2CN1S(=O)(=O)c1cccs1 (stereo not drawn)	-11.6%	i	-60.0*	-16.2	14.7%
CCOC(=O)[C@@]12CN(C(=O)OC(C)(C)C)CC=C1N(Cc1ccc(OC)cc1)C(=O)[C@H]2CC(=O)NCCc1ccccc1OC	nt	nt	nt	2.4	nt
O=S(=O)(c1ccc2c(c1)OCCO2)N1CCN(S(=O)(=O)c2ccc(Br)cc2F)CC1	nt	nt	nt	nt	14.6%
Cc1ccc(C(=O)c2c(C)oc3c2C(=O)C(=O)c2ccccc2-3)cc1	1.2%	-16.6%	-12.8	-63.4*	-4.8%
Oc1ccc(N=Cc2ccc(-c3cccs3)s2)cc1	2.9%	-9.0%	nt	-69.2*	?
Cc1cc(-c2csc(NC(=O)c3ccc(=O)[nH]c3)n2)c(C)n1Cc1ccccc1	?	-9.5%	-23.3	?	34.9%
CCOC(=O)C1CCCN(c2nc3ccccc3nc2C(C#N)C(=O)OCC)C1 (stereo not drawn)	-1.7%	-8.5%	-7.3	4.1	?
Cc1cccc(Nc2nnc(SC/C(O)=C(\C#N)c3nc4ccccc4[nH]3)s2)c1	0.0%	4.6%	-54.1*	-4.4	34.4%
COC(=O)C1=C(C)Nc2[nH]c(=S)[nH]c(=O)c2C1c1ccc(O)cc1 (stereo not drawn)	-10.5%	5.8%	-24.5	-1.4	-1.2%
C#CCOCCOCCOCCNc1nc(N2CCN(C(=O)CCCCCCCCCCNC(=O)[C@H](CCCCN)n3cc(C[C@@H](C)CC)nn3)CC2)nc(N2CCN(C(=O)CCCCCCCCCCNC(=O)[C@H](CCCCN)n3cc(C[C@@H](C)CC)nn3)CC2)n1	nt	-1.2%	-51.7*	-3.4	?
CCOC(=O)c1cc(=O)c2c(OCC(COc3cccc4oc(C(=O)OCC)cc(=O)c34)OC(=O)[C@@H](N)CCCCN)cccc2o1	nt	nt	nt	-3.5	nt
Cc1ccc(C)c(NC(=S)Nc2cccc3cnccc23)c1	-5.0%	2.4%	-1.8	-55.4*	0.1%
CC(C)(C)N1NC2(CCCCC2)NC1=S	2.9%	0.9%	-58.1*	-5.6	1.5%
N#CC1=C(N)Oc2n[nH]c(-c3ccccc3)c2C1c1cccnc1 (stereo not drawn)	-2.4%	i	?	-5.3	-1.5%
Cc1cccc(N2CC(C(=O)Nc3nnc(SCC(=O)Nc4nccs4)s3)CC2=O)c1 (stereo not drawn)	8.4%	-1.7%	?	17.7	4.5%
COc1ccc(-n2c(COc3cccc4ccccc34)nnc2SC(C)C(=O)O)cc1 (stereo not drawn)	0.1%	-5.1%	-96.9*	-3.9	-0.8%
